Shown are actives, neighbours in structure and some others; about 13% of the full set was active somewhere.
USP10 block: human USP10 deubiquitinase inhibition. 47,000 tested, 1.1% active. purified USP10, Ub-rhodamine fluorescence, 60 min. Q14694. inhibition, % at 20 µM. AID 1645856
Target sequence (Q14694 whole entry, looked up): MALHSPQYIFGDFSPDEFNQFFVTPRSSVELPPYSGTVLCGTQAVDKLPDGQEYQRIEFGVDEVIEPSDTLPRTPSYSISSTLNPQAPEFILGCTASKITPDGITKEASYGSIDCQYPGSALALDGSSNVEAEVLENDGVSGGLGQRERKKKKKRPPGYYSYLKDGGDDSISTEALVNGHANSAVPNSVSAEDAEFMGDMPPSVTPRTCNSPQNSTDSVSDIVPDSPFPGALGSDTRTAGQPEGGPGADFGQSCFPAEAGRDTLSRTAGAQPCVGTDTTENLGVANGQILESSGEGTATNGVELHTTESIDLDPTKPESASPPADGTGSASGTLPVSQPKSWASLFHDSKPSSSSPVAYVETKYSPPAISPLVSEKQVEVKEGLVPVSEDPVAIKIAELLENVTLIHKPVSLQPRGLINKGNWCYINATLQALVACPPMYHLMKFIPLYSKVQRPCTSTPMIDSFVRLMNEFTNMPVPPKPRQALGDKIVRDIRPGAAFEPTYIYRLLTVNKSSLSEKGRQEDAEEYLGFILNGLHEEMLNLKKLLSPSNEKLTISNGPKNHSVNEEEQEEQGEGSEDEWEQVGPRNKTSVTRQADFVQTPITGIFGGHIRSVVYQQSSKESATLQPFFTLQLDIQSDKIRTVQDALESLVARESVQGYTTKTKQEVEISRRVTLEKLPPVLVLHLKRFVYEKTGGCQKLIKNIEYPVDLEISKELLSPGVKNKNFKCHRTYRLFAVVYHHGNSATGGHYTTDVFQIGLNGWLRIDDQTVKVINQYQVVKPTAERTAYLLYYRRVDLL
USP17 inh: human USP17-like deubiquitinase inhibition; A8MUK1; purified USP17, Ub-rhodamine cleavage fluorescence, 3 h; inhibition, % at 50 µM; 47,000 tested, 6.5% active
USP8 inh: human USP8 deubiquitinase inhibition; 47,000 tested, 4.2% active; inhibition, % at 20 µM; P40818; purified USP8, Ub-rhodamine cleavage fluorescence, 30 min
USP28 block: blocks human USP28 ubiquitin-rhodamine cleavage; inhibition, % at 25 µM; 47,000 tested, 3% active; Q96RU2; AID 1645857; purified USP28, Ub-rhodamine cleavage fluorescence, 30 min
USP30 inh: inhibitors of human USP30 deubiquitinase | Q70CQ3 | purified USP30, Ub-rhodamine cleavage fluorescence | inhibition, % at 25 µM | 47,000 tested, 5.3% active
* hit, by the source's call; . = not tested or not shown. Cut-off read from the data, not from the text of the source: active = inhibition above about 30%; inactive = the rest.

SMILES	USP10 block	USP17 inh	USP8 inh	USP28 block	USP30 inh
Cc1cccc(-n2c(=O)[nH]c3c(C(N)=O)nc(C4CCCCC4)nc32)c1	7	28	23	24	49*
CC(C)c1nccn1-c1cccc(C2CCCN(C(=O)c3cnccn3)C2)n1 (stereo not drawn)	1	-20	-65	19	-2
c1ccc(CC2CCN(Cc3cccc4ccccc34)CC2)cc1	1	6	11	7	7
Cc1nc(Nc2nnc(C)s2)cc(C2CCCN2)n1 (stereo not drawn)	4	-5	-39	-5	1
COc1ccc(C(=O)Nc2cnc(-c3ccccc3)nc2)cc1	10	38*	92*	-10	-17
Cc1ccc(NC(=O)c2sc(=S)n(CCc3ccccc3)c2N)cc1	15	76*	25	21	44*
COc1ccc(C(=O)N2CCN(Cc3cc(=O)n4ccccc4n3)CC2)cc1	0	20	21	18	36*
Cc1ccc(C)c(CNC(=O)c2cnc(-c3ccccc3)nc2-c2ccncc2)c1	-7	-28	0	-79	-308
COC(=O)c1c(OC)cc2c(c1C)Oc1c(Cl)c(O)c(Cl)c(C)c1C(=O)O2	32*	16	-4	21	30*
Cc1ccc(-c2noc(Cc3nnc(-c4ccccc4)o3)n2)cc1	-4	20	-13	0	-10
COc1ccccc1CNC(=O)COC(=O)c1c2c(nc3ccccc13)CCC(C)C2 (stereo not drawn)	-7	6	-10	-11	-8
Cc1cnnn1-c1ccc(C(=O)Nc2ccc(Cl)cc2)cc1	5	45*	5	50*	58*
Cc1ccc(NC(=O)c2ccccc2NC(=O)COc2cc(C)cc(C)c2)cc1	6	0	7	-2	-34
CC(C)(C)C(=O)N1CC2CCC(Oc3cccnc3)C2C1 (stereo not drawn)	2	6	-35	-2	14
Cn1cnc2c(C(=O)NCc3ccc(F)cc3)nn(-c3ccccc3)c2c1=O	-5	1	-3	-5	-44
Cc1cc(C)c(O)c(-c2cc(C(=O)Nc3ccccc3Cl)[nH]n2)c1	25	68*	97*	19	46*
COc1ccc(NC(=O)[C@H]2C[C@H](C(C)C)N[C@]23C(=O)Nc2ccc(F)cc23)cc1	0	-7	-26	2	0
Cc1c(C(=O)NCc2ccco2)oc2c1/C(=N\O)CCC2	10	31*	8	15	3
Cc1cc(NC(=O)c2ccc(C(=O)Nc3cc(C)on3)s2)no1	-2	20	2	-13	-20
CS(=O)(=O)N1CCCc2cc(C(=O)NCc3ccc4c(c3)OCO4)ccc21	0	-4	4	14	3
Cc1ccc(NC(=O)CCS(=O)(=O)c2ccc3c(c2)CC(=O)N3C)cc1F	-2	0	9	5	0
COc1ccc(-c2ccc(CCC(=O)Nc3c(C)cccc3C)o2)cc1	2	26	1	12	44*
COc1ccc(N/C=C/c2onc(C)c2[N+](=O)[O-])c(OC)c1	-4	-35	-39	-22	-127
O=C(NCc1ccc(F)cc1)c1c(O)c2ccccc2[nH]c1=O	9	1	8	-10	-6
Cc1c(Cl)ccc2c(=O)c3c([nH]c12)CCN(CC(=O)NCc1ccc2c(c1)OCO2)C3	-15	49*	46*	32*	-51
SMILES	USP10 block	USP17 inh	USP8 inh	USP28 block	USP30 inh
CCOC(=O)c1ccc(NC(=O)C2CCN(c3nccc4sccc34)CC2)cc1	4	15	54*	18	-61
CCOc1ccc(NC(=O)Cn2c(-c3ccccc3)cc(C(C)=O)c2C)cc1	22	.	36*	11	37*
CC(C)N1CC[C@@H]2[C@H]1C(=O)NC[C@H](CCC(=O)N1CCN(c3ccccn3)CC1)N2C	0	-32	62*	42*	39*
COc1ccc(NC(=O)c2nnn(-c3ccccc3)c2C)cc1OC	-4	-4	1	56*	0
O=C(NC1CC2(CCCCC2)Oc2ccccc21)c1cnccn1 (stereo not drawn)	1	8	2	-1	-7
Cc1cc(C(F)(F)F)n(-c2ccc(NC(=O)Nc3cccc(C(F)(F)F)c3)cc2)n1	30*	39*	15	43*	-5
CCN(CC)S(=O)(=O)c1cccc(NC(=O)c2ccc(OC(F)(F)F)cc2)c1	12	13	17	30*	18
CN1[C@@H](CCC(=O)N2CCN(c3ccccn3)CC2)CNC(=O)[C@@H]2[C@H]1CCN2CC(C)(C)C	-1	-5	-4	-5	-13
O=S(=O)(NC1CC1)c1ccc(S(=O)(=O)N2CCN3CCCC3C2)cc1 (stereo not drawn)	-2	-7	-29	0	0
CCOc1ccc(S(=O)(=O)Nc2ccc3c(c2)CC(=O)N3CC)cc1	0	0	4	5	0
O=C(NCc1ccc(-c2nc(C3CC3)ncc2-c2ccccn2)cc1)c1cccnc1	-1	2	14	5	22
O=C1C(O)=C(c2ccccc2)C2CCCN12 (stereo not drawn)	3	-26	2	-8	32*
Cc1nn(-c2ccc(F)cc2)c(C)c1S(=O)(=O)NCc1ccccc1	2	-2	-3	-5	-4
Cc1cccc(OCC(=O)Nc2ccc3c(c2)CCC(=O)N3Cc2ccccc2)c1	11	16	21	15	31*
COc1ccc(C(=O)Nc2ccc3c(c2)NC(=O)C(C)O3)c(OC)c1 (stereo not drawn)	-3	8	-5	-18	-18
O=C(COc1ccc(F)cc1)N1CCCCC1CCN1CCCC1 (stereo not drawn)	-3	-4	0	-3	-1
c1coc(-c2nc3ccccc3n2CCC2CCCCC2)c1	-3	36*	68*	26	-18
Cc1cc(=O)oc2cc(OCC(=O)Nc3cc(Cl)ccc3N3CCOCC3)ccc12	-3	42*	22	15	50*
COc1ccccc1C1CC(c2ccccc2)N(C(=O)CC(C)C)c2ncnn21 (stereo not drawn)	2	27	4	14	31*
Cc1cccc(N2CCN(C(=O)C3CCN(c4cnc5nccnc5c4)CC3)CC2)c1	-2	-43	-19	-33	-152
COc1ccc(NC(=O)CS(=O)(=O)c2[nH]c(-c3ccccc3)nc2-c2ccc(C)cc2)cc1	8	24	-26	2	30
CC(C)(C)c1ccc(/C=C/C(=O)Nc2ccc3c(c2)OCCO3)cc1	8	-2	-9	34*	-8
O=C(Cn1cc(S(=O)(=O)N2CCCCCC2)ccc1=O)Nc1ccccc1	5	36*	9	-9	-13
Cc1cccc(C(C)C)c1NC(=O)CN1c2ccc(F)cc2-c2ccccc2S1(=O)=O	6	3	-3	5	30*
COc1ccc(NC(=O)c2oc(=O)c3ccccc3c2-c2ccccc2)cc1	12	0	-4	-9	3
CCCCCCNc1ncnc2c1sc1nc(-c3ccccc3)c3c(c12)CC(C)(C)OC3	0	16	14	27	31*
CSc1cccc(NC(=O)CCc2nc3c(C)nn(-c4ccccc4)c3n(C)c2=O)c1	-1	43*	1	-1	-1
